# Experimental data taken from the supplement of paper PMC11172423.
# A number with no mark means an inactive call.
# Key:
# [1] = tested on: Falciformispora senegalensis CBS197.79; assay: growth relative to untreated control; higher = less inhibition, active = 20 or less
# In short: (§1)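 In 96-well plates, suspended hyphal fragments of M. mycetomatis MM55 or F. senegalensis CBS197.79 were exposed to compound at 100 or 25 µM for 7 days at 37 °C. The suspension medium was colourless RPMI 1640 with L-glutamine and MOPS, adjusted to 68–72% transmission at 660 nm. Viability was measured with MTS (2 h, 490 nm) or resazurin (600 nm). Growth means metabolic activity compared with the untreated growth control after blank correction of both with medium plus dye.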
# [2] = tested on: Madurella mycetomatis MM55; assay: as above
# In short: as §1
Structure (SMILES),growth ([1]; 25 µM),growth ([1]; 100 µM),growth ([2]; 25 µM),growth ([2]; 100 µM)
NC(=O)N1CCC(CC(=O)N2CCC([C@H]3c4ncc(Br)cc4CCc4cc(Cl)cc(Br)c43)CC2)CC1,105%,101%,3.17% (active),11.2% (active)
C[C@@H](C1CCCCC1)n1c(-c2cc3c(cc2Br)OCO3)nc2cc(C(=O)Nc3ccc(C#N)cc3)ccc21,106%,102%,109%,89%
CC(=O)N1CCN(c2ccc(OC[C@H]3CO[C@](Cn4ccnc4)(c4ccc(Cl)cc4Cl)O3)cc2)CC1,31.6%,12.3% (active),3.29% (active),3.16% (active)
COc1ccc2cc1Oc1ccc(cc1)C[C@H]1c3cc(c(OC)cc3CCN1C)Oc1c(O)c(OC)cc3c1[C@@H](C2)N(C)CC3,100%,19.7% (active),5.48% (active),5.12% (active)
N#C/C(C(=O)c1ccccc1Cl)=C1\NC(c2ccccc2)=CS1,90.5%,100%,79.7%,45.4%
c1cc(N2CCC(CN3CCOCC3)CC2)c2sccc2n1,79%,32.1%,90.4%,31.4%
Cc1nc2ccccc2n1Cc1ccc(Cl)cc1,106%,76.5%,76.5%,5.04% (active)
CC1(C)CCC(CO)(NC(=O)c2cc3c(F)cc(F)cc3[nH]2)CC1,93.1%,93.5%,28.6%,6.07% (active)
CO[C@@H](C(=O)N1Cc2[nH]nc(NC(=O)c3ccc(N4CCN(C)CC4)cc3)c2C1)c1ccccc1,103%,102%,94%,77.7%
Oc1nc2ccccc2n1C1CCN(CCCC(c2ccc(F)cc2)c2ccc(F)cc2)CC1,101%,100%,7.07% (active),64.9%
CC[C@H](Nc1ncnc2[nH]cnc12)c1nc2cccc(F)c2c(=O)n1-c1ccccc1,98%,98.4%,103%,83.5%
CN[C@@H]1[C@H](O)[C@H](NC)[C@H]2O[C@@]3(O)C(=O)C[C@@H](C)O[C@H]3O[C@@H]2[C@H]1O,105%,102%,99.5%,71.3%
C[C@H](NC(=O)c1cc2nc(C(F)(F)F)ccc2[nH]1)c1ccccc1,88.2%,95.9%,86.1%,56.8%
COc1ccc(-n2nc(C(N)=O)c3c2C(=O)N(c2ccc(N4CCCCC4=O)cc2)CC3)cc1,104%,91.6%,111%,84.1%
CCNCc1cc(Nc2ccnc3cc(Cl)ccc23)ccc1O,48.5%,16.4% (active),37%,2.65% (active)
CC(C)N1CCN(c2ccc(OC[C@H]3CO[C@](Cn4cncn4)(c4ccc(Cl)cc4Cl)O3)cc2)CC1,20.1%,7.6% (active),3.57% (active),2.95% (active)
Oc1ccccc1CCNC1CCc2ccc(F)cc21 (stereo not given),107%,115%,32.8%,34%
CN(C)c1cc(NC(=O)CNC(C)(C)C)c(O)c2c1C[C@H]1C[C@H]3[C@H](N(C)C)C(O)=C(C(N)=O)C(=O)[C@@]3(O)C(O)=C1C2=O,104%,107%,69.1%,104%
CCOc1cc(C(C)(C)C)ccc1C1=N[C@@](C)(c2ccc(Cl)cc2)[C@@](C)(c2ccc(Cl)cc2)N1C(=O)N1CCN(CCCS(C)(=O)=O)CC1,99.6%,101%,86.9%,99.8%
CO[C@H]1C[C@@H]2CC[C@@H](C)[C@@](O)(O2)C(=O)C(=O)N2CCCC[C@H]2C(=O)O[C@H]([C@H](C)C[C@@H]2CC[C@@H](O)[C@H](OC)C2)CC(=O)[C@H](C)/C=C(\C)[C@@H](O)[C@@H](OC)C(=O)[C@H](C)C[C@H](C)/C=C/C=C/C=C/1C,103%,105%,120%,69.3%
